Test results: PubChem BioAssay AID504582 (Broad Institute, 2011)
Hit rate of the full screen: of about 340,000 compounds, about 2,300 (0.68%) were called active. Only a selection was taken, and actives are over-represented in it overall. Unmarked numbers belong to inactive results. No stated cut-off is given here; in the data, active means growth rescue above about 28% (passing the limit was not always enough); inconclusive means no clear call, values can overlap the other calls.

Assay: rescue of yeast from PfHsp40 toxicity, primary screen, S. cerevisiae, ATP luminescence (AID 504582);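 further: yeast W303a lacking pdr1 and pdr3 grown in galactose medium; growth measured after three days at 30 °C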
Settings: S. cerevisiae expressing PfHsp40, growth rescue, at 12.5 µM, active compounds read high

| SMILES | growth rescue |
| --- | --- |
| Cn1cc(Cl)c(C(=O)NNC(=S)Nc2cccc(Cl)c2)n1 | -0.14% |
| CC1(C)C=Cc2c(ccc3c2OC[C@@H](c2ccc(O)cc2O)C3)O1 | 232% (active) |
| Cc1nc(Cl)c(C#N)c2c1CCCC2 | 0.263% |
| COc1ccc(S(=O)(=O)n2nc(C)c(S(=O)(=O)N3CCOCC3)c2C)cc1 | 0.381% |
| COc1ccc(CCNc2nc(C)cc(C)n2)cc1OC | 0.933% |
| Oc1c(CN2CCCC2)cc(COCc2ccccc2)c2cccnc12 | 281% (active) |
| COc1cc(C(=O)NCc2ccncc2)cc(Br)c1OCc1ccccc1 | 1.27% |
| COc1ccc(C(=O)COC(=O)COc2ccc(C)c(C)c2)cc1 | 0.0365% |
| O=C(/C=N/O)Nc1ccccc1 | -1.81% |
| CC(C)c1ccc(Nc2nnc(SCC(=O)c3nnc(-c4ccccc4)o3)s2)cc1 | 200% (active) |
| CCC/C(=N\O)c1c[nH]c2ccccc12 | 0.247% |
| CCOC(=O)N1CCN(C(=O)C(=O)Nc2sc3c(c2C#N)CC(C)(C)OC3)CC1 | -1.13% |
| CCc1ccccc1NC(=O)CSc1nnc(-c2ccncc2)o1 | -0.233% |
| CC1(C)NC(=O)N(CCCCSc2ccc(Cl)cc2)C1=O | 0.18% |
| CC(=O)Nc1ccccc1NC(=O)c1cc(C)cc(C)c1 | 51.5% (active) |
| Cc1cccc(C)c1NC(=O)CCCSc1nnc(-c2ccco2)n1-c1ccccc1 | 0.934% |
| Cc1ccc(C)c(C(=O)N2CCC(n3nccc3NC(=O)C3CC3)CC2)c1 | -0.915% |
| Cc1cc(C(=O)CCC(=O)NNC(=O)c2ccccc2O)c(C)s1 | -0.863% |
| COc1ccc(C(=O)NC2CC2)cc1OC1CCN(Cc2cnn(C)c2)CC1 | -0.458% |
| CC(=O)OCc1cc(=O)n(C)c(=O)n1C | -0.117% |

| SMILES | growth rescue |
| --- | --- |
| Cc1ccccc1C(=O)Nc1ccccc1NC(=O)c1ccccc1C | -1.3% |
| Cc1cc(N=Nc2ccc3ccccc3c2)ccc1O | 91.3% (active) |
| CC(=NCc1ccc2c(c1)OCO2)C1=C(O)c2ccccc2C1=O | 47.2% (active) |
| CCn1c(/C=C/Nc2ccccc2)[n+](CC)c2ccc(C(=O)OCC(F)(F)F)cc21 | -1.14% |
| CCOC(=O)c1ccc(N2C(=O)CC(N3CC(C)OC(C)C3)C2=O)cc1 (stereo not drawn) | -0.556% |
| CCOC(=O)C1CCCN(C(=O)CN(c2ccc(OC)cc2)S(=O)(=O)c2c(C)noc2C)C1 (stereo not drawn) | 0.46% |
| COC(=O)c1c(C)c(C)nc(N)c1C#N | 0.0365% |
| COc1ccc(OCC(O)CNC(=O)Nc2ccc(Cl)cc2)cc1 (stereo not drawn) | -1.02% |
| O=C1C2(Cl)C3(Cl)C4(Cl)C(Cl)(Cl)C5(Cl)C3(Cl)C1(Cl)C5(Cl)C24Cl (stereo not drawn) | 78.8% (active) |
| Cc1cc(S(=O)(=O)NC2CCCC2)ccc1-n1cnnn1 | 0.47% |
| CN(C)CC1Oc2ccccc2OC1(O)c1ccccc1 (stereo not drawn) | 472% (active) |
| C=CCc1ccc(OCC(O)CN2CCN(Cc3ccccc3)CC2)c(OC)c1 (stereo not drawn) | -0.721% |
| Cc1[nH]c2c(C(=O)N3CCCC(CCC(=O)NCc4ccccc4F)C3)cccc2c1C (stereo not drawn) | 1.34% |
| O=c1c2ccccc2ccc2ccc(P(=O)(O)O)cc12 | -0.021% |
| COc1ccc(C2N=C(N)N=C(N)N2c2ccccc2)cc1OC (stereo not drawn) | 0.038% |
| COCCNc1nc(-n2nc(C)cc2C)nc2sc3c(c12)CCCC3 | 111% (active) |
| S=C(NCCCc1ccccc1)Nc1ccc(Br)cc1 | 263% (active) |
| O=S(=O)(c1ccc(Br)cc1)n1ccc2ccccc21 | 17.1% |
| CC(=O)Nc1ccc(S(=O)(=O)NCC(=O)OCC(=O)c2ccc[nH]2)cc1 | -1.02% |
| CSCc1cc(N2CCOCC2)nc(SCc2ccc(Cl)cc2Cl)n1 | 21.9% |

| SMILES | growth rescue |
| --- | --- |
| Cc1ccsc1/C=N/n1c(=S)[nH]nc(C)c1=O | -0.774% |
| COc1ccccc1NC(=S)N1CCN(C(c2ccccc2)c2ccccc2)CC1 | -0.67% |
| Cc1ccccc1OCC(=O)Nc1ccc(N2CCN(C(=O)C(C)C)CC2)c(Cl)c1 | 48.8% (active) |
| O=C(O)CN1c2cccc3cccc(c23)S1(=O)=O | 0.021% |
| CC(Sc1nnc(-c2cccs2)n1C1CC1)C(=O)NCC1CCCO1 (stereo not drawn) | -0.606% |
| Clc1ccccc1-c1cc(COc2ccc3ccccc3c2)no1 | -0.819% |
| O=S(=O)(O)c1nc2ccccc2n1Cc1ccc(Cl)cc1Cl | 46.4% (active) |
| COc1ccccc1C(=O)NN1C(=O)C2C3C=CC(O3)C2C1=O (stereo not drawn) | 0.742% |
| O=C(NC1=CC(=O)c2ccccc2C1=O)c1ccccc1 | 300% (active) |
| Cn1nccc1C(=O)N1CCCC(C(=O)c2ccc(Oc3ccccc3)cc2)C1 (stereo not drawn) | 1.09% |
| COc1ccc(CNC(=O)C2CCN(C(=O)c3ccco3)CC2)cc1 | 0.344% |
| Cn1ncc(Br)c1C(=O)NC1CCCC1 | -0.467% |
| COC(=O)C1=C(NC(=O)C(C)(C)C)CCS1 | -1.07% |
| CCCCC/C=C/C1=CC(=O)C[C@H](c2ccc(Cl)cc2)C1 | -0.132% |
| CCn1c(SC)nc(O)c(C(c2ccc(OC)c(O)c2)c2c(O)nc(SC)n(CC)c2=O)c1=O | -0.176% |
| Cc1cccc(NC(=O)c2ccc(S(=O)(=O)N(C)c3ccccc3)cc2)n1 | -1.12% |
| O=C(c1ccc2c(c1)OCO2)N1CCNc2ccccc2C1 | -1.38% |
| COc1cc(OC)nc(N/N=C(\c2ccccc2)c2ccncc2)n1 | 0.409% |
